Experimental data taken from ChEMBL document CHEMBL4513216, “Probing the Open Global Health Chemical Diversity Library for Multistage-Active Starting Points for Next-Generation Antimalarials” (ACS Infect Dis, 2020).
Out of some 69,000 compounds screened, about 8,600 (12%) showed an effect of 50% or more. For the sample, strong results were picked, then their nearest neighbours and some compounds at random.

These compounds were tested on Plasmodium berghei (assay: Screen against P. berghei liver stage (PbLuc), transformed with Luciferase, at 10uM). Details: tested at 10 uM.
Type: functional, HepG2

Structure (SMILES) | INHIBITION [%]
Cn1cccc1CCC(=O)N1CCC2(CC1)c1ccccc1CC2O (configuration not stated) | 60.1
Cc1ccc(CCCC(=O)N2CCC(=O)Nc3cccnc32)s1 | 47.1
COc1cccc(-c2cc(C(=O)Nc3nc[nH]n3)[nH]n2)c1 | -43.7
CS(=O)(=O)c1ccc(NC(=O)CSc2ccc3c(c2)CCC3)cn1 | 53.4
Cc1nn(C)c2nc(N(CCN(C)C)CC3CCCO3)sc12 (configuration not stated) | 35.3
NC(=O)C(CNC(=O)Cc1ccc(F)cc1)Cc1ccc(F)cc1 (configuration not stated) | 29.2
CSC1(CNc2ncc(Br)cn2)CCOCC1 | 45.7
COc1ccc(CC(=O)N2CCCCC2Cn2cccn2)cc1 (configuration not stated) | -8.11
O=C(c1ccc(COc2ccc(Cl)cc2)o1)N1N=CCC1(O)C(F)(F)F (configuration not stated) | 89.3
O=C(NCc1ccccn1)NCc1ccc(Cl)s1 | 17.5
CN(C)C(=O)CN1CCC2(COCc3cnc(N4CCOCC4)nc32)C1 (configuration not stated) | 19.4
Cn1cc2c(n1)C(CNCC1CCOCC1)OCC2 (configuration not stated) | -4.02
Cc1nn(C)c2ncnc(N(C)CC3CCN(CC(C)C)C3)c12 (configuration not stated) | 36.3
COc1cc(C2CC(=O)Oc3cc(C)[nH]c(=O)c32)ccc1OCC(=O)O (configuration not stated) | 13.1
O=S(=O)(N1CCC(n2cccc2)CC1)N1CCCC1c1ccco1 (configuration not stated) | 66.1
CCS(=O)(=O)Nc1ccc2c(c1)C1(CCOCC1)CN2C | 46.6
CNC(=O)CN1CCC(OCC2CCCO2)CC1 (configuration not stated) | 32.9
Cc1cc(NC(=O)CNC2CCc3ncnn3C2)on1 (configuration not stated) | 6.67
COc1ccccc1C(=O)NC[C@H]1COCc2nc3c(C)cccc3n21 | 50.2

Structure (SMILES) | INHIBITION [%]
Cn1cnc2c1CCN(Cc1csc(-c3ccc(F)cc3)n1)C2 | -2.522
Cc1cc(F)c(S(=O)(=O)NCCCN2CCC(O)CC2)cc1F | -1.53
N#Cc1cccc(OC23CCCN(CC2)C3)c1 (configuration not stated) | 21.2
O=C(c1ccc(O)cn1)N1CCOC(Cc2cccc(C(F)(F)F)c2)C1 (configuration not stated) | -9.29
CN(C)CCOCc1cncc2c1CCN(C(=O)c1cscn1)C2 | 49.4
Cn1cc(CN2CCC3(CCCN3S(C)(=O)=O)CC2)cn1 | 53.5
Cc1cnn(C2CN(CC(=O)N(C)Cc3ccc(C)o3)C2)c1 | 34
CCOCC(=O)NCC1(NC(C)c2ccccc2)CCOCC1 (configuration not stated) | 42
CC(=O)N[C@@H]1CN(C(=O)CC2CC2)C[C@H]1O | 49.9
CCSCc1cccc(NC2CCN(C)C2=O)c1 (configuration not stated) | 52.5
COCCN(CCOC)c1nc2c(s1)c(C)nn2C | 65.6
O=C(CCc1nnc(-c2ccccc2)o1)N1CCN(CC2CC2)CC1 | -17
O=C(c1ccccc1F)N1CC[C@@H]2CN(c3ncccn3)CCO[C@@H]2C1 | 69.5
Cc1noc(C)c1-c1nc(C2CCCN(C(=O)C(C)C)C2)ccc1CO (configuration not stated) | 48.1
COc1cccc(CC(=O)NCCc2nnc3n2CCCCC3)c1 | -11.3
COCCN1CCC(c2nc3cc(C)ccc3[nH]2)CC1 | 15.5
Cn1nc(Cn2ccnc2)c2c1CN(c1nccs1)C2 | 3.88
OCCN1CCN(Cc2coc(-c3cccc(Cl)c3)n2)CC1 | 33.3
O=C(NC1CCN(CC2CC2)C1)c1ccc(N2CCC(O)CC2)cc1 (configuration not stated) | 77.7

Structure (SMILES) | INHIBITION [%]
Cc1noc(C)c1CN1CCO[C@H]2CN(Cc3nccn3C)C[C@H]21 | 0.72
Cc1nc(C)c(C(=O)NCC(c2ccccc2Cl)N2CCOCC2)s1 (configuration not stated) | 62.3
CCOc1ccc(Cl)c(C(=O)NCCc2ncc[nH]2)n1 | 6.05
CCc1ccc(S(=O)(=O)NCCC(O)c2ccoc2)s1 (configuration not stated) | 15.4
CC(=O)c1cc(C(=O)N2CCC3(CC2)Nc2ccccc2NC3=O)cs1 | 20.3
Cc1ccc(NC2CCN(C(=O)c3ccc(F)c(C)c3)CC2)nn1 | 47.1
O=C(NC1CCc2c(ccc(=O)n2CC2CC2)C1)c1cscn1 (configuration not stated) | 41.2
CC(C)c1cc2c(s1)NC(c1ccccc1)NC2=O (configuration not stated) | 9.63
O=C(NC1CCC1)[C@@H]1CCO[C@@H]2CCN(C3CCCC3)C[C@H]21 | -25.2
COc1ncccc1CNC(=O)c1cc(C)on1 | -41.1
Cc1nn(CN(CC(C)C)C2CC2)c(=O)c2noc(C)c12 | -199
O=c1c(-c2ccnc(NC3CCCCC3)n2)cnc2sc(Cl)cn12 | 29.3
Cc1cccc(CN(Cc2cccnc2)C2CC(C)(C)NC(C)(C)C2)n1 | 35.2
COCCNc1nc(C)nc2c1CCN(CC1CCC(N)CC1)CC2 (configuration not stated) | 26.6
Cc1cc(C)n(CCC(=O)N2CCCCC2c2nccs2)n1 (configuration not stated) | 36.3
Cc1ncsc1C(=O)NCCNc1cnccn1 | 60
CC(C)(C)c1nc(CN(Cc2cccs2)CC2CCCO2)no1 (configuration not stated) | 11.2
CCCc1cc(C(=O)N(Cc2cccnc2)Cc2cccnc2)[nH]n1 | 6.28
COc1ccc(OCCc2nnc(NC(C)=O)s2)cc1 | 20.9
